Screening results from PubChem BioAssay.
The list is not random: actives were taken first. Their share in the collection is about 10%.
ELG1 repair inh – blocks ELG1-dependent DNA repair in HEK293T cells. Potency, µM (highest dose often 46.1 µM), without a hit: at the top dose activity change, negative = inhibition, hits mostly inhibitors. actives 2.3% (n = 330,000). HEK293T ELG1-luciferase reporter, luminescence, 16 h; DNA damage induced by 5-fluorouridine; further: on the % scale 0 is the no-effect control and ±100 the full control effect; nearly all actives have a fitted effect of over 55% in size
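Reporter activity after DNA damage by 5-fluorouridine is monitored. Compound-treated cells incubate 16 hr at 37 °C, then ONE-Glo is added for 30 min before luminescence reading.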
SW480 rerep – induces DNA re-replication in SW480 colon adenocarcinoma cells; AID 624297; SW480 DNA re-replication, Hoechst DNA content imaging, 48 h; actives 1.8% (n = 340,000); Potency, µM (titrated, usually from 46.1 µM), for inactives: at the highest dose re-replication activation, actives largely listed as activators; further: % of control where 0% means no effect; nearly all actives have a fitted effect of over 55% in size
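SW480 cells exposed to compounds for 48 hr at 37 C, 5% CO2, then Hoechst-stained 40 min. Nuclear DNA content imaged by fluorescence scanning (405 nm excitation, 500-530 nm emission); re-replication scored as increased high-intensity nuclei.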
Gal4-VP16 FLuc – counter-screen for ROR gamma inhibitors: Gal4-VP16 reporter; AID 2546; Drosophila S2 Gal4-VP16 UAS-luciferase, luminescence, 20 h; actives 3.5% (n = 310,000); Potency, µM (doses to about 53.6 µM), without a hit: top-dose activity, negative = inhibition, actives largely listed as inhibitors;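 further: Gal4-VP16 expression switched on by copper sulfate through the metallothionein promoter; on the % scale 0 is the no-effect control and ±100 the full control effect; nearly all actives have a fitted effect of over 50% in size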
RORgamma inh – blocks mouse ROR gamma transcriptional activity; Drosophila S2 Gal4-RORgamma UAS-luciferase reporter, 20 h; actives 5.4% (n = 310,000); P51450; Potency, µM (top dose mostly 53.6 µM), inactives show top-dose activity change, negative = inhibition, usual class: inhibitors; further: on the % scale 0 is the no-effect control and ±100 the full control effect; nearly all actives have a fitted effect of over 60% in size
Target sequence (P51450 whole entry, looked up, the tested form may be a part): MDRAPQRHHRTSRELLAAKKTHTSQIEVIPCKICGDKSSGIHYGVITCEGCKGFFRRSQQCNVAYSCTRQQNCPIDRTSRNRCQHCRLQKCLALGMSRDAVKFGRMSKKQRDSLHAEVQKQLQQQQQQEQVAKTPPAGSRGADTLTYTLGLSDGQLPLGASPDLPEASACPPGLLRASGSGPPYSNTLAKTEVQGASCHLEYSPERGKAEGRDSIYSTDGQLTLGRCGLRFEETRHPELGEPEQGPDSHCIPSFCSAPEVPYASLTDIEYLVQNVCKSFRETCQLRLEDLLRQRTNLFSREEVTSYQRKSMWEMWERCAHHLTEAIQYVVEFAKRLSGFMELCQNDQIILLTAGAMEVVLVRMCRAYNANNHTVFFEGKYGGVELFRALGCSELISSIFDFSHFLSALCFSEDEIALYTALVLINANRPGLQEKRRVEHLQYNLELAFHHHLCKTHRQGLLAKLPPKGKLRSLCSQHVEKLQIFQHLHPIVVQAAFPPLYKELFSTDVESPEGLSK
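Stable Schneider cell line, Gal4 DNA-binding domain fused to ROR gamma, UAS-luciferase. Cmpd 1 hr RT → CuSO4 700 uM final → 20 hr RT → luciferase reagent 10 min → luminescence.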
MCF10A rereplic – DNA re-replication induction in MCF 10a cells | MCF 10A DNA re-replication, Hoechst nuclear intensity, 48 h | Potency, µM (series often up to 46.1 µM), for inactives: top-dose activity, positive = re-replication, hits mostly activators | actives 2.9% (n = 350,000); further: % of control where 0% means no effect; nearly all actives have a fitted effect of over 50% in size
* hit, by the source's call; u = inconclusive; x = not tested or not shown; [ ] = remark or other dose. The call rests on the fitted dose curve; in most records, active means well fitted curve in the direction sought with a large enough effect; inconclusive means small, poorly fitted or top-dose-only effect, or another doubt; inactive means no such curve, though single readings can be large; an effect the other way counts as inactive or inconclusive. Potency means the concentration at half of the fitted maximal effect.

SMILES	ELG1 repair inh	SW480 rerep	Gal4-VP16 FLuc	RORgamma inh	MCF10A rereplic
Cc1ccc(N=C2NC(=O)/C(=C/c3cccs3)S2)cc1C	26.1%	-0.9%	u	u	16.4µM*
CCc1ccc(/C=C2/Sc3ccccc3N(CC(=O)NCCCN3CCOCC3)C2=O)cc1	24.2%	u	u	-2.4%	u
CCNC(=S)NNC(=O)c1cc(-c2ccc(OCC)cc2)nc2ccccc12	u	u	0.6%	19.7%	29.2%
COc1ccc(-c2ccc(NCCN3CCOCC3)nn2)cc1OC	-4.4%	-16.8%	-1.3%	-3.9%	3.4%
Cc1ccc(C)c(O)c1	x	x	-3.8%	4.1%	x
COc1ccc(OCc2cc(C(=O)NC(C)Cc3cccnc3)no2)c(Cl)c1 (centres undefined)	11.1%	8.2µM*	-1.2%	u	9.4%
CC(C)(C)c1ccc(OCC2CO2)cc1 (centres undefined)	x	x	6.4%	22.8%	x
CC(C)CC(=O)NC(=S)Nc1cc(C(F)(F)F)ccc1N1CCOCC1	-2.2%	u	7.08µM*	7.94µM*	1.8%
CCOc1ccc(N(CC(=O)Nc2ccccc2Cl)S(C)(=O)=O)cc1	4.4%	20.6µM*	6.6%	2.8%	u
O=S1(=O)C=C(Sc2nnc(-c3ccccc3)o2)c2ccccc21	16.4µM*	0.581µM*	3.16µM*	1.78µM*	u
COc1ccc(OC)c(-c2cc(C(=O)Nc3cc(C)n(Cc4ccc(Cl)cc4)n3)no2)c1	20.6µM*	2.5%	1.2%	24.3%	-11.4%
CN(C)c1ccc(/C=C/c2nc3ccccc3c(=O)[nH]2)cc1	u	16.3%	u	2µM*	2.0%
Cc1ccc(NC(=S)NC2CCSc3ccccc32)cc1 (centres undefined)	u	28.7%	5.62µM*	-101.8%	u
COc1cc(C(=O)Nc2ccc(N3CCCS3(=O)=O)cc2)c([N+](=O)[O-])cc1OC	0.5%	0.7%	x	x	0.4%
CCc1ccc(NS(=O)(=O)c2cccc3nsnc23)cc1	2.7%	2.5%	0.8%	7.7%	5.5%
CC(C)c1ccc(N2C(=NC(=O)C3CCCO3)SC3CS(=O)(=O)CC32)cc1 (centres undefined)	-0.7%	-55.4%	1.4%	10.4%	9.4%
CC1(C)Nc2ccc(O)cc2-c2c1ssc2=S	11.6µM*	-5.1%	u	8.91µM*	u
COc1ccc(C(NC(=O)CN2CCCCCC2)c2ccc(OC)cc2)cc1	3.6%	-17.8%	-18.7%	-0.9%	7.7%
Cc1cc(C)n(-c2ccc(C(=O)N3CCC(CO)(Cc4ccccc4)CC3)cc2)n1	u	-3.8%	u	2.51µM*	-1.8%
S=c1[nH]nc(-c2cc(-c3ccccc3)n[nH]2)n1/N=C/C=C/c1ccccc1	u	-6.4%	17.7%	-43.2%	u
O=C(NC(=S)N1CCCCC1CO)C12CC3CC(CC(C3)C1)C2 (centres undefined)	-15.3%	4.7%	-12.7%	u	11.1%
COc1ccc(C2=CC3=C(Br)C(=O)C(C)(OC(=O)c4cnc5ccccc5n4)C(=O)C3=CO2)cc1 (centres undefined)	x	x	12.9%	19.4%	x
CCCCn1c(CCc2ccccc2)nc2cc3[nH]c(=O)c(C(C)C)nc3cc21	u	1.5%	-13.7%	34.2%	u
CN(C)/C=C1\C(=O)NN=C1C(F)(F)F	8.0%	-4.3%	-0.7%	31.6%	7.7%
CCn1ncc(/C=C/C(=O)Nc2c(C)nn(Cc3ccc(Cl)cc3Cl)c2C)c1C	-23.6%	10.3µM*	u	u	4.1%
SMILES	ELG1 repair inh	SW480 rerep	Gal4-VP16 FLuc	RORgamma inh	MCF10A rereplic
CC(c1ccccc1)n1c(-c2ccc(Cl)cc2)n[nH]c1=S (centres undefined)	4.3%	3.6%	6.31µM*	5.62µM*	9.0%
Cc1ccc(CNC(=O)c2ccc(OCC3CCCO3)cc2)cc1 (centres undefined)	u	73.6%	5.3%	33.4%	-1.6%
COCCNC(=O)CSc1nc2cc(OC)c(OC)cc2c(=O)n1Cc1ccc(OC)cc1	u	7.5%	3.8%	8.8%	14.0%
O=C(Nc1nccs1)c1cc2c(s1)CCCCC2	u	1.8%	7.94µM*	25.9%	-2.0%
Cc1ccc(/C=C2\Sc3ccccc3C2=O)s1	u	9.2%	u	11.2µM*	23.1µM*
O=C(CSc1nnnn1C1CCCC1)NCCc1ccccc1	u	-6.3%	-11.6%	18.1%	-9.8%
O=C(N/N=C1/CC2CCC1C2)c1cc2ccccc2cc1O (centres undefined)	-12.2%	u	0.794µM*	0.891µM*	0.9%
CCC(C)CCN1CCN=C1Nc1ccccc1 (centres undefined)	-0.3%	-17.4%	x	x	-16.3%
CC(/C=N/NC(=O)c1ccc(Br)cc1)=C\c1ccccc1	u	-2.3%	4.1%	-9.9%	-4.3%
O=C(C1CCCN(c2nnc(-n3cccc3)s2)C1)N1CCN(c2ccccc2)CC1 (centres undefined)	16.4µM*	u	9.7%	4.0%	u
COC(=O)C1=C2c3[nH]c4ccccc4c3CCN2C(=O)CC1	x	u	x	x	-3.6%
O=C(C1CCCN(S(=O)(=O)c2ccc(Br)s2)C1)N1CCN(c2ccccc2)CC1 (centres undefined)	14.6µM*	-28.1%	-1.5%	u	u
O=C(Nc1ccc2ccccc2n1)c1ccccc1Br	u	-20.8%	-10.7%	-22.5%	5.0%
CC(C)C(=O)Nc1nnc(CSCc2ccccc2F)s1	u	-3.3%	-0.5%	21.7%	2.3%
C=CCSc1ncc(C(=O)OCC)c(N)n1	u	0.3%	-0.1%	12.3%	0.7%
O=C(CCn1[nH]c(=O)c2ccccc2c1=O)OC1CCCCC1	8.7%	u	22.4µM*	u	u
CCOc1ccc(CCNC(=O)c2ccc(S(=O)(=O)N3CCCC3)cc2)cc1OCC	u	-2.3%	x	x	-3.0%
Cc1ccc(-n2c(COc3ccccc3)n[nH]c2=S)cc1	3.1%	-2.1%	u	2.51µM*	-6.3%
CCc1ccc2[nH]c(=O)c(CN(Cc3ccccc3OC)C(=O)Nc3ccccc3OC)cc2c1	23.1µM*	7.0%	-3.7%	3.4%	u
CCCCc1c2ccccc2nc2[nH]c3ccccc3c12	x	x	-9.4%	u	x
CCOc1ccc(C(=O)NCC(=O)NNC(=O)CN(C)S(=O)(=O)c2ccc(Cl)cc2)cc1OCC	x	-2.5%	x	x	-6.2%
CCOc1ccccc1-c1nnc2n1N=C(c1ccc(OC)c(OC)c1)CS2	x	x	0.0%	-13.7%	x
CCn1cc(C(=O)O)c(=O)c2cc(F)c(N3CCN(C(=S)NC(=O)c4cccc(F)c4)CC3)cc21	-5.7%	1.3%	3.4%	2.82µM*	25.2%
CC1(C)O[C@@H]2C[C@H]3[C@H]4C[C@H](F)C5=CC(=O)CC[C@]5(C)[C@@H]4[C@H](O)C[C@]3(C)[C@]2(C(=O)CO)O1	x	-8.1%[20.6 µM]	-5.4%[17 µM]	-9.9%[2.98 µM]	0.1%[20.6 µM]
c1csc(-c2nc3ccccn3c2NC2CCCCC2)c1	-8.1%	-1.0%	-15.6%	10µM*	u
